Assay results as given in the supplement of paper PMC11732987, “Enantioselective OTUD7B fragment discovery through chemoproteomics screening and high-throughput optimisation” (Communications Chemistry, 2025).

Key:
Assay in all cases: log2 ratio of Biotin-Ahx-Ub-VS probe labelling (fragment/DMSO); higher = less target engagement (more negative = stronger competition), active = hit call of the paper (q ≤ 0.05, log2 ratio ≤ -1)
Settings in all cases: compound concentration: 200 uM; treatment time: 3 h
OTUD6B = target: T1, OTUD6B (UniProt Q8N6M0)
T1 sequence (whole entry): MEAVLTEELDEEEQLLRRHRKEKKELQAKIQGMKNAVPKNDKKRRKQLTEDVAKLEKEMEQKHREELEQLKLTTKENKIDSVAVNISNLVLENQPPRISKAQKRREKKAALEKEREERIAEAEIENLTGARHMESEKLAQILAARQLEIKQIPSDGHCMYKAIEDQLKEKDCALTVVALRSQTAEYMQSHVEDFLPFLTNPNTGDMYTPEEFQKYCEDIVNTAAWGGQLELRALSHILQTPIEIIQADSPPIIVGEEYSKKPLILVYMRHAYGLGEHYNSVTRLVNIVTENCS
Procedure, shortened: (§1)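 HEK293T lysate (495 µg per sample, in Tris/CHAPS/IGEPAL buffer with protease inhibitors) was exposed in triplicate for 3 h to fragment at 200 µM or to vehicle, then to Biotin-Ahx-Ub-VS at 0.5 µM final for 1 h. Labelled DUBs were enriched on NeutrAvidin, digested with LysC and trypsin, and analysed by diaPASEF LC-MS/MS. Spectronaut label-free quantities were normalised to the global median, and values are average log2 ratios of fragment over vehicle from an unpaired t-test. Only proteins with ≥2 unique peptides were used.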

OTUD7B = target: T2, OTUD7B (UniProt Q6GQQ9)
T2 sequence (whole entry): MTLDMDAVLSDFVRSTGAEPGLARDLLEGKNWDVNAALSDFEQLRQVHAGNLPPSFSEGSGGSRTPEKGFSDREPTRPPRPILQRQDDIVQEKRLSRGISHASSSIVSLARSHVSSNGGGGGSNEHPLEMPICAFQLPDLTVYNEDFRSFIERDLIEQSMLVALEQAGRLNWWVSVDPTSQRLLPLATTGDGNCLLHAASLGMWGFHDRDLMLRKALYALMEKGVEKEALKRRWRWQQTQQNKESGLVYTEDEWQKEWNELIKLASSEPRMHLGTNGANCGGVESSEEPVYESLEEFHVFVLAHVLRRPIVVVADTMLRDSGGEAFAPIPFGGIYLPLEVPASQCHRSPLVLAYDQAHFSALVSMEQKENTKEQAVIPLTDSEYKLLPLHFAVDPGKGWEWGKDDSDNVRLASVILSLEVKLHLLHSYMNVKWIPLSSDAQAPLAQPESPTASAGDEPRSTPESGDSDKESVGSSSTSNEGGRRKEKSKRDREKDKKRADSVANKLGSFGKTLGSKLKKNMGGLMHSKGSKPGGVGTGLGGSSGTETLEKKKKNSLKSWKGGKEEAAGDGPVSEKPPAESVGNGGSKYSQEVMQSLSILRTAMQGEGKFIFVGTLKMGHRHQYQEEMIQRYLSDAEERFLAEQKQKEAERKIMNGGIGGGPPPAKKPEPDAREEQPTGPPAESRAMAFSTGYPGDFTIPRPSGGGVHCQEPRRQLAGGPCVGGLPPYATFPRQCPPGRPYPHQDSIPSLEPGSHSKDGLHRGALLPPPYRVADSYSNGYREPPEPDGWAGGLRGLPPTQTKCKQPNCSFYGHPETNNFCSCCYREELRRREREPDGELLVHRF
Procedure, shortened: as §1

PRPF8 = PRPF8 (UniProt Q6P2Q9)
Procedure, shortened: as §1

PSMD7 = target: T3, PSMD7 (UniProt P51665)
T3 sequence (whole entry): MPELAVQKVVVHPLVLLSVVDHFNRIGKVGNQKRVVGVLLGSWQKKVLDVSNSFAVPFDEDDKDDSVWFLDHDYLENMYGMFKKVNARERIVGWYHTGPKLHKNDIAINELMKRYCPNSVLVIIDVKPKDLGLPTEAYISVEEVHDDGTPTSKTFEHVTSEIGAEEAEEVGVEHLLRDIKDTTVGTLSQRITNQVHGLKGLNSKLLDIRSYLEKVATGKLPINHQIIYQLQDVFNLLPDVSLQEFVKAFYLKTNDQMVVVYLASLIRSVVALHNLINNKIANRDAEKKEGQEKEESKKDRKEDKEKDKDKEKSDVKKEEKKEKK
Procedure, shortened: as §1

UCHL1 = UCHL1 (UniProt P09936)
Chain of UCHL1 (P09936 whole entry, looked up): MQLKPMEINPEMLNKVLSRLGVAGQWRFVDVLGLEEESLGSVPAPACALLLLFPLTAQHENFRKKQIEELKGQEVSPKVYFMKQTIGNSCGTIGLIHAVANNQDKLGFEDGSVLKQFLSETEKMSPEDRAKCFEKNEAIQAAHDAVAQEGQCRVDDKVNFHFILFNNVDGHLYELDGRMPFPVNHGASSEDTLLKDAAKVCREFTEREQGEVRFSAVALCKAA
Procedure, shortened: as §1

UCHL3 = target: T4, UCHL3 (UniProt P15374)
T4 sequence (whole entry): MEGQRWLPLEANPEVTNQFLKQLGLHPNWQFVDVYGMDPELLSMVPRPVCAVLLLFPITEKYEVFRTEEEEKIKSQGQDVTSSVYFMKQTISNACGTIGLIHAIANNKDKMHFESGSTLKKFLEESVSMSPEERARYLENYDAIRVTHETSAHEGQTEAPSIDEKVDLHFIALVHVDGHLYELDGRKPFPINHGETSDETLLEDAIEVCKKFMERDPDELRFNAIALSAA
Procedure, shortened: as §1

UCHL5 = target: T5, UCHL5 (UniProt Q9Y5K5)
T5 sequence (whole entry): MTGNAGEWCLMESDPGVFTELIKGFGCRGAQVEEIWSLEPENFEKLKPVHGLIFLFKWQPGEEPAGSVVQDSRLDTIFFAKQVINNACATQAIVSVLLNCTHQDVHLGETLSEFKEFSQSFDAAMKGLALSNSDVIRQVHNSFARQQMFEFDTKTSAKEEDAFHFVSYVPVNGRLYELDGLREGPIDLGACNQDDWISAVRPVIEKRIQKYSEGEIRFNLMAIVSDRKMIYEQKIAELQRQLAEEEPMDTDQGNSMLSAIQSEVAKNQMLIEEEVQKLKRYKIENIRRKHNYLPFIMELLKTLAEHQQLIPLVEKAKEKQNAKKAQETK
Procedure, shortened: as §1

USP10 = USP10 (UniProt Q14694)
Chain of USP10 (Q14694 whole entry): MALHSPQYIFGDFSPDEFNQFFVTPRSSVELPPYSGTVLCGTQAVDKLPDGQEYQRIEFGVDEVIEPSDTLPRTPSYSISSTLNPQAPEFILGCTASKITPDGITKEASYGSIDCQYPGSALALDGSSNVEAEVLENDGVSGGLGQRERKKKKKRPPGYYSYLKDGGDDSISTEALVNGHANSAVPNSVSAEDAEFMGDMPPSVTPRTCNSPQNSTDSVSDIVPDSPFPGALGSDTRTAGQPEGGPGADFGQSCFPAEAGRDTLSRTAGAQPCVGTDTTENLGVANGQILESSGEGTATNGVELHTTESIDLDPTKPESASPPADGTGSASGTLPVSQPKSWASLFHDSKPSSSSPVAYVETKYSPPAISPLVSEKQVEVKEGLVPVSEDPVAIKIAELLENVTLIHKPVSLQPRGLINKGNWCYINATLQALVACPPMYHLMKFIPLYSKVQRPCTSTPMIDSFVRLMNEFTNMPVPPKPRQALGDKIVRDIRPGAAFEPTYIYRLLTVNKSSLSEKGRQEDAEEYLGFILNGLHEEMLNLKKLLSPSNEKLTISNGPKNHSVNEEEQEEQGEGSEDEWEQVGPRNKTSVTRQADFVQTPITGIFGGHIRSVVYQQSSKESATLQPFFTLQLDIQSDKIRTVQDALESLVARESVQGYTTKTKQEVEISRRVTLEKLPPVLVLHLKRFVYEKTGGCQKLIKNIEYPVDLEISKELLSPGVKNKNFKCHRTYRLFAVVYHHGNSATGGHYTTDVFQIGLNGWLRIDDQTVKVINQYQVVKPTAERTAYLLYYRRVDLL
Procedure, shortened: as §1

USP15 = target: T6, USP15 (UniProt Q9Y4E8)
T6 sequence (whole entry): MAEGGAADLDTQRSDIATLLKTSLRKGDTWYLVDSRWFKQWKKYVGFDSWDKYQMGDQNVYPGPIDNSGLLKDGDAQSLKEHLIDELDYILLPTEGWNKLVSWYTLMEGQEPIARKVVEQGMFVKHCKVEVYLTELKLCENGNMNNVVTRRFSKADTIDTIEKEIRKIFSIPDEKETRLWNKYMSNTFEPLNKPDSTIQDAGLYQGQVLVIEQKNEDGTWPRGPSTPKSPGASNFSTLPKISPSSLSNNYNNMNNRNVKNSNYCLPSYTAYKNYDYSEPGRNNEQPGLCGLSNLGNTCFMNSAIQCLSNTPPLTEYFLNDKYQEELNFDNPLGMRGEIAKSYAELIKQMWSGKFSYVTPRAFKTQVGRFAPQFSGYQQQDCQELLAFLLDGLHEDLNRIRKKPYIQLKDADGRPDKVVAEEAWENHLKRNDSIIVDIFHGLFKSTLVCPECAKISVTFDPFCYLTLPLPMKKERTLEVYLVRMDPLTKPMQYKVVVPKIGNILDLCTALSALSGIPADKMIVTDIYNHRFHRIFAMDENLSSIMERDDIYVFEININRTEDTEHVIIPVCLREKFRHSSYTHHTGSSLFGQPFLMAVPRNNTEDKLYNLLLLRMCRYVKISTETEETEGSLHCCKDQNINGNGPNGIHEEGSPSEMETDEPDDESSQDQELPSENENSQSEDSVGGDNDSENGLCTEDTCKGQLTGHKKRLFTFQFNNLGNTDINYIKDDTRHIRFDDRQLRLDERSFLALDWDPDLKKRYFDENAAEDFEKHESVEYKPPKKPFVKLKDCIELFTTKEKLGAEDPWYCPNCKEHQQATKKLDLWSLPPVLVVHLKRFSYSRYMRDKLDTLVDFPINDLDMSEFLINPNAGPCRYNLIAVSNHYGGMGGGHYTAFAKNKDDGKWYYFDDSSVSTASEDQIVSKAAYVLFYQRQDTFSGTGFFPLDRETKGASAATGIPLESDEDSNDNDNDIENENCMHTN
Procedure, shortened: as §1

USP16 = USP16 (UniProt Q9Y5T5)
Chain of USP16 (Q9Y5T5 whole entry, looked up): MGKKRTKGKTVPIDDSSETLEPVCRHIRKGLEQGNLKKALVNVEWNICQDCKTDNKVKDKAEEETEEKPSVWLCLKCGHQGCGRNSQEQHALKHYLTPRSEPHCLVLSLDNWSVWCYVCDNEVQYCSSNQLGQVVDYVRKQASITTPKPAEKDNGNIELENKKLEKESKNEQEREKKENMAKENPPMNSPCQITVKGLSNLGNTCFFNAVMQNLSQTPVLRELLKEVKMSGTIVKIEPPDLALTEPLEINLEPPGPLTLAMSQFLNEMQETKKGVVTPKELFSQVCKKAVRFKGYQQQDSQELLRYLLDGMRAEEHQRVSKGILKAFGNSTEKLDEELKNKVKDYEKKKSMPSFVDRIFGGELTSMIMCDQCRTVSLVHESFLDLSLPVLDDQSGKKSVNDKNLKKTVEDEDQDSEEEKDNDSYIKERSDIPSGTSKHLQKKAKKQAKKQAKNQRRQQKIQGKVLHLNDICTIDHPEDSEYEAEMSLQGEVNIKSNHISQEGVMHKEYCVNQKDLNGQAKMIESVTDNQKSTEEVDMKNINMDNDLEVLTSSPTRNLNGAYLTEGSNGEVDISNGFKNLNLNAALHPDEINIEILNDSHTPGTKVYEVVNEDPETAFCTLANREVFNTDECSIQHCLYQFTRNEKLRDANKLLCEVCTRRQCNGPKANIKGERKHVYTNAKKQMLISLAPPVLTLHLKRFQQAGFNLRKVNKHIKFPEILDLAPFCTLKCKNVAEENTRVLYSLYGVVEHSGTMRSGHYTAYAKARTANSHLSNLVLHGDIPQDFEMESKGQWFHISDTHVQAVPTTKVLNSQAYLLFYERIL
Procedure, shortened: as §1

Measured: log2 ratio of Biotin-Ahx-Ub-VS probe labelling

CC(=O)Nc1ccc(NC(=O)CCl)cc1
active: OTUD7B -1.13
inactive: OTUD6B -0.276 | PRPF8 0.0134 | PSMD7 -0.163 | UCHL1 -0.918 | UCHL3 0.206 | UCHL5 -0.201 | USP10 -0.113 | USP15 -0.154 | USP16 -0.288
